Sampled rows, rich in hits. Any-hit rate of the full collection: about 10%.
NPR1 antag: Natriuretic polypeptide receptor (hNpr1) antagonism - Primary qHTS; Potency, µM (highest dose often 46.3 µM), actives largely listed as inhibitors; AID 1347048, 2019; HEK293 hNpr1 GloSensor cGMP, ANP-stimulated luminescence; Atrial natriuretic peptide receptor 1 (Homo sapiens), P16066; 76,000 compounds, 1.6% hits; calls by dose curve; note: nearly all actives have a fitted effect of over 60% in size
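Compound pre-incubated 30 min at room temperature on GloSensor-loaded HEK293 cells stably carrying hNpr1 and the pGS-40F cGMP biosensor. Stimulation uses hNppA at 0.1 nM final; luminescence is taken at baseline and 20 min post-agonist.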
NIH3T3 tox: Cytotoxic Profiling in NIH 3T3 Cell Line of Diverse Libraries Using Quantitative High-Throughput Screening; NIH 3T3 viability, CellTiter-Glo ATP luminescence, 48-72 h; Potency, µM (titrated, usually from 96.7 µM), hits mostly inhibitors; 94,000 compounds, 4.3% hits; AID 1345082, 2018; note: nearly all actives have a fitted effect of over 55% in size
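ATP-dependent luminescence (CellTiter-Glo) served as the viability signal for NIH 3T3 cells treated with compound for 48 or 72 hr at 37 °C.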
HEK293 tox: Cytotoxic Profiling in HEK 293 Cell Line of Diverse Libraries Using Quantitative High-Throughput Screening. Potency, µM (top dose mostly 115 µM), actives largely listed as inhibitors. HEK 293 viability, ATP luminescence (CellTiter-Glo), 48-72 h. 94,000 compounds, 6.6% hits; note: nearly all actives have a fitted effect of over 60% in size
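Viability of HEK 293 cells, plated at 250 cells/well, was judged by cellular ATP after compound treatment for 48 or 72 hr. Luminescence was imaged 10 min after CellTiter-Glo addition at room temperature.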
FLuc inh: Firefly luciferase inhibition profiling of diverse chemical library using quantitative high-throughput screening; Potency, µM (highest dose often 115 µM), hits mostly inhibitors; purified P. pyralis luciferase, luminescence, biochemical; 76,000 compounds, 2.5% hits; note: nearly all actives have a fitted effect of over 65% in size
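Inhibitors were tested against purified firefly luciferase in a biochemical, low-substrate format (both substrates at 10uM) and luminescence measured with a CCD imager.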
GPT2 inhibitor: Primary qHTS assay for inhibitors of Glutamate pyruvate transaminase 2 (GPT2) | Recombinant GPT2, coupled pyruvate oxidase/HRP Amplex Red fluorescence | Potency, µM (top dose mostly 57.7 µM), hits mostly inhibitors | 100,000 compounds, 0.25% hits | Alanine aminotransferase 2 (Homo sapiens), Q8TD30; note: nearly all actives have a fitted effect of over 60% in size
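Fluorescence read-out: pyruvate from GPT2 turnover coupled to pyruvate oxidase, HRP and Amplex Red (0.2mM ThPP, 0.2U/mL PO and HRP, 50uM Amplex final). Substrates 250uM a-KG, 2mM L-alanine; enzyme 10ng/uL; 30 min RT.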
NPR1 antag cnf: Natriuretic polypeptide receptor (hNpr1) antagonism - Confirmation. AID 1347044, 2019. Potency, µM (series often up to 57.6 µM), actives largely listed as inhibitors. 1,400 compounds, 76% hits. HEK293 hNpr1 cGMP GloSensor luminescence, ANP-stimulated. shares compounds with NPR1 antag; calls by dose curve; note: nearly all actives have a fitted effect of over 70% in size
NPR2 antag: Natriuretic polypeptide receptor (hNpr2) antagonism - Subtype selectivity assay | shares compounds with NPR1 antag | HEK293 hNpr2 GloSensor cGMP luminescence, CNP-stimulated | Potency, µM (doses to about 57.6 µM), most hits filed as inhibitors | 1,400 compounds, 67% hits | AID 1347046, 2019; calls by dose curve; note: nearly all actives have a fitted effect of over 70% in size
FLuc inh counter: Natriuretic polypeptide receptor (hNpr1) antagonism - Confirmation firefly luciferase (FLuc) inhibition counterscreen; shares compounds with NPR1 antag; purified FLuc enzyme, luminescence, Km substrate; Potency, µM (top dose mostly 57.6 µM), usual class: inhibitors; 1,400 compounds, 0.7% hits; AID 1347047, 2019
GloSensor ctrl: Natriuretic polypeptide receptor (hNpr1) antagonism - Counterscreen GloSensor control cell line; shares compounds with NPR1 antag; Potency, µM (series often up to 57.6 µM), actives largely listed as inhibitors; AID 1347051, 2019; 1,400 compounds, 69% hits; HEK293 GloSensor cGMP, SNP-stimulated, luminescence; calls by dose curve; note: nearly all actives have a fitted effect of over 70% in size
GPT2 conf: Confirmatory qHTS assay for inhibitors of Glutamate pyruvate transaminase 2 (GPT2); Potency, µM, most hits filed as inhibitors; 95 compounds, 90% hits; GPT2 enzyme, coupled Amplex Red pyruvate fluorescence; AID 1671187, 2021; shares compounds with GPT2 inhibitor
Of the large screens only hits and unclear results are named; the others gave an inactive call (follow-up assays come after a bar, where shown); ! = not confirmed by another sample. Unless noted, calls come from the whole dose curve; as a rule, active = well fitted curve in the direction sought with a large enough effect; inconclusive = small, poorly fitted or top-dose-only effect, or another doubt; inactive = no such curve, though single readings can be large; an effect the other way counts as inactive or inconclusive.

Cc1ccsc1C(=O)N1[C@H]2CC[C@@H]1c1cnc(-c3ccc(F)cc3)nc1C2	NPR1 antag 5.6µM, NIH3T3 tox inconclusive, HEK293 tox inconclusive | NPR1 antag cnf 7.7µM | NPR2 antag 7.7µM | FLuc inh counter inactive | GloSensor ctrl 6.1µM
Cc1cccc(OCC(=O)N2[C@H]3CC[C@@H]2c2cnc(-c4ccc(F)cc4)nc2C3)c1	NPR1 antag inconclusive, NIH3T3 tox inconclusive, HEK293 tox inconclusive | NPR1 antag cnf inconclusive | NPR2 antag inconclusive | FLuc inh counter inactive | GloSensor ctrl inconclusive
COc1ccc2c(c1)C1(CCN(C(=O)c3ccccc3Br)C1)C(=O)N2 (centres undefined)	HEK293 tox inconclusive
COc1ccc(C2(C(=O)N3CCC4(CC3)c3nccn3-c3ccccc3CN4C)CC2)cc1	NPR1 antag 8.9µM, HEK293 tox inconclusive | NPR1 antag cnf 17µM | NPR2 antag 5.4µM | FLuc inh counter inactive | GloSensor ctrl inactive
CC1=C[C@H]2O[C@@H]3C[C@H]4OC(=O)/C=C/C=C/C(=O)OCC/C(C)=C/C(=O)OC[C@@]2(CC1)[C@]4(C)[C@]31CO1	none (no result: NPR1 antag, NIH3T3 tox, HEK293 tox, FLuc inh)
CCC(CC)c1cc([C@H]2CN3CC[C@H]2C[C@@H]3CNC(=O)COC)nc(-c2ccncc2)n1	NIH3T3 tox inconclusive
CC[C@H]1CN2CC[C@H]1C[C@@H]2CNC(=O)Nc1cc(OC)cc(OC)c1	NIH3T3 tox inconclusive
O=C1Nc2ccccc2C12CCN(Cc1ccc(C(F)(F)F)cc1)CC2	NIH3T3 tox inconclusive, HEK293 tox inconclusive (no result: NPR1 antag, FLuc inh) | NPR1 antag cnf 24µM | NPR2 antag 24µM | FLuc inh counter inactive | GloSensor ctrl 24µM
COC1CC(O[C@H]2CC[C@]3(C)C4CC[C@]5(C)[C@@H](C6=CC(=O)OC6)[C@@H](OC(C)=O)C[C@]5(O)C4CC[C@@H]3C2)OC(C)C1O[C@@H]1O[C@H](CO)[C@@H](O)[C@H](O)[C@H]1O (some centres undefined)	none (no result: NPR1 antag, NIH3T3 tox, HEK293 tox, FLuc inh)
COc1ccc(-c2cc([C@H]3CN4CC[C@H]3C[C@@H]4COC(=O)NC(C)C)n(C)n2)cc1	none
COc1cc2c(cc1OCc1ccncc1)NC(=O)C21CCN(c2ccccn2)CC1	NIH3T3 tox inconclusive, HEK293 tox inconclusive
COCCn1c(C)cc(C(=O)N2[C@H]3CC[C@@H]2c2cnc(-c4ccc(F)cc4)nc2C3)c1C	NPR1 antag 11µM, NIH3T3 tox inconclusive, HEK293 tox 25µM | NPR1 antag cnf 12µM | NPR2 antag 15µM | FLuc inh counter inactive | GloSensor ctrl 14µM
COc1cc2c(cc1Oc1cccc(N(C)C)c1)NC(=O)C21CCN(c2ncc(F)cn2)CC1	NIH3T3 tox inconclusive
CC(=O)NC[C@H]1C[C@@H]2CCN1C[C@@H]2c1cc(-c2cccs2)nc(C)n1	NIH3T3 tox inconclusive, HEK293 tox inconclusive
CCC(CC)c1cc([C@H]2CN3CC[C@H]2C[C@@H]3CNS(=O)(=O)c2cccs2)nc(-c2ccncc2)n1	NPR1 antag 14µM, NIH3T3 tox 20µM, HEK293 tox inconclusive | NPR1 antag cnf 22µM | NPR2 antag 11µM | FLuc inh counter inactive | GloSensor ctrl inactive
c1ccc2c(c1)Nc1ccccc1S2	GPT2 inhibitor 11µM! (no result: NPR1 antag, NIH3T3 tox, HEK293 tox, FLuc inh) | GPT2 conf 2.8
Cc1cc(C(=O)N2[C@H]3CC[C@@H]2c2cnc(-c4ccc(F)cc4)nc2C3)n[nH]1	NPR1 antag 13µM, NIH3T3 tox inconclusive, HEK293 tox inconclusive | NPR1 antag cnf 24µM | NPR2 antag 24µM | FLuc inh counter inactive | GloSensor ctrl 24µM
